# Bioassay records as filed in PubChem BioAssay.
# CYP2C9 inh – blocks human cytochrome P450 2C9; P11712; CYP2C9 Supersomes, luciferin-H conversion, luminescence; inhibition, % at 5 µM; hit rate 20% among 96,000; AID 777;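 active = blocking of liver enzyme CYP2C9 beyond about 50% at 5 µM, limit read from the data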
# CYP2C19 activ – activators of human cytochrome P450 2C19; P33261; recombinant CYP2C19, luciferin-H EGE luminescence; stronger effect = higher value; 0 = fully inhibited enzyme, 1 = untreated enzyme; activation factor at 5 µM; 96,000 tested, under 10 active; AID 1025;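 active = activation factor of at least 2 at 5 µM in the primary screen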;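 also: 0 = wells with 2.5 mM tranylcypromine and 1 = vehicle-only wells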
# Cav32 inh – human Cav3.2 channel inhibition, primary screen | AID 449739 | Cav3.2-expressing cells, Fluo-4 calcium fluorescence FDSS; stronger effect = lower value | hit rate 4% among 100,000 | B-score at 10 µM | O95180;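 active = single-dose well whose peak fluorescence ratio is a statistical outlier from its plate by either plate-standardised score or position-corrected B-score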
# CYP2C9 activ – CYP2C9 (human) activation; P11712; recombinant CYP2C9, luciferin-H conversion, luminescence; stronger effect = higher value; factor 1 = untreated enzyme, 0 = blocked; activation factor at 5 µM; hit rate 1.4% among 96,000;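 active = activation factor of 2 or more for CYP2C9 at a 5 µM dose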;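 also: 0 = sulfaphenazole-blocked wells and 1 = vehicle-only wells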
# CYP2C19 inhib – human CYP2C19 inhibition | CYP2C19 Supersomes, luciferin-H EGE luminescence, 30 min | inhibition, % at 5 µM | hit rate 21% among 96,000;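 active = CYP2C19 inhibition above a set limit at 5 µM in the primary screen, cut at about 50% in these data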;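 also: plate controls were negative control wells for no effect and 2.5 mM tranylcypromine positive control for full effect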
# The depositor's hits bear a star; . = no result given. A selection: hits, their analogues and other compounds. The true share with any hit is near 27%.
SMILES,CYP2C9 inh,CYP2C19 activ,Cav32 inh,CYP2C9 activ,CYP2C19 inhib
Fc1ccc(Nc2nc(N3CCOCC3)c3ccccc3n2)cc1,74*,0.2,-0.32,0.3,76*
O=C(c1ccco1)N1CCN(Cc2nc3ccccc3c(=O)n2-c2ccc(F)cc2)CC1,70*,0.6,-0.052,0.3,36
CCN(c1cccc(C)c1)S(=O)(=O)c1cccc(C(=O)O)c1,-2,1.1,-0.23,1,-13
CC(=O)Nc1ccc(S(=O)(=O)N2CCN(C(=O)CCC3CCCC3)CC2)cc1,12,1,1.1,0.9,-3
N#CC1=C(N)Oc2n[nH]c(-c3ccccc3)c2C1c1ccncc1 (configuration not stated),89*,0.2,0.078,0.1,85*
O=S(=O)(Nc1ccc2c(c1)OCCO2)c1ccc(Br)s1,96*,0,-4.5,0,98*
C#CCNC(=O)C1=C[C@@H](c2csc3ccccc23)C[C@@H](OCc2ccc(CO)cc2)O1,.,.,-0.68,.,.
O=C(Nc1cc(Cl)cc(Cl)c1)C1CCC(=O)N1Cc1ccccc1Cl (configuration not stated),91*,0,.,0.1,96*
CCC(=O)NS(=O)(=O)c1cccnc1Nc1ccc(Cl)cc1,96*,0.8,0.24,0,18
CS(=O)(=O)N(Cc1ccccc1)c1ccc(C(=O)NCCSCc2ccco2)cc1,.,.,-2.3,.,.
CCN(CC)C(=O)C1CCN(S(=O)(=O)c2cccc3nonc23)CC1,-70,0.3,-1.7,1.7,65*
CCOC(=O)c1ccc(NC(=S)NNC(=O)C2(C)CC2(Cl)Cl)cc1 (configuration not stated),.,.,-3,.,.
Cc1[nH]c2ccccc2c1CCC(N)=O,-211,0.5,-1,3.1*,53*
COc1ccc(C2OC(=O)c3ccccc3S2)cc1 (configuration not stated),3,0.7,-0.94,1,30
CC(=O)c1c(C(C)=O)c(C)n(NC(=O)c2ccccc2O)c1C,86*,1.1,0.54,0.1,-12
Cc1cc(S(=O)(=O)NCCc2ccccc2)c(C)s1,47,0.7,-3.2,0.5,32
O=C(CN1CCC(n2nnc3cc(F)ccc32)CC1)NCCc1nc2ccccc2[nH]1,-3,1,0.99,1,-5
CC(C)CCn1c(SCC(=O)OCn2nnc3ccccc3c2=O)nc2ccccc2c1=O,36,0.8,-0.41,0.6,16
Cc1ccccc1N1CCN(CCCN2C(=O)CC(=C(c3ccccc3)c3ccccc3)C2=O)CC1,50*,0.3,-3.6,0.5,73*
COc1cc(NS(=O)(=O)c2ccc(F)cc2)c(OC)cc1NC(C)=O,67*,0,0.41,0.3,99*
Cc1cc(C(C)(C)C)oc1C(=O)N(CC(=O)NC1CCCC1)Cc1ccccc1Cl,54*,0.7,-3.6,0.5,35
O=C(NCCCn1ccnc1)c1cccnc1,.,.,1.5,.,.
O=C(NCc1ccccc1)c1ccccc1OCC(=O)N1CCCCC1,100*,0.3,0.36,0,73*
CCOc1cc(CNn2cnnc2)ccc1OCC(=O)NC1CCCCC1,65*,0.7,-0.13,0.3,28
Cc1nc2nc(CSc3ccc(Cl)cc3)cc(=O)n2[nH]1,55*,1.1,0.16,0.4,-7
SMILES,CYP2C9 inh,CYP2C19 activ,Cav32 inh,CYP2C9 activ,CYP2C19 inhib
C/C(=N/NS(=O)(=O)c1ccc(Br)cc1)c1ccc(NC(=O)c2ccc(C)o2)cc1,98*,0.5,-1.8,0,50
CCNc1nc(NCC)nc(Oc2ccc(OCC)nn2)n1,-8,1.1,0.44,1.1,-9
Cn1c(SCC(=O)Nc2ccc(N3CCOCC3)c(Cl)c2)nnc1-c1ccccc1,.,.,0.49,.,.
CCc1nnc(NC(=O)CSc2nnc(Cc3cccn3C)n2CCOC)s1,.,.,0.19,.,.
COc1ccc(S(=O)(=O)N2CCCC(C(=O)NCc3ccccn3)C2)cc1Cl (configuration not stated),-59,0.6,0.46,1.6,36
COc1ccc(/C=N/n2c(N)nc(-c3ccccc3)c2-c2ccccc2)cc1,-20,0.9,0.24,1.2,7
CCOc1ccccc1-n1nnnc1SCC(=O)Nc1cc2oc3ccccc3c2cc1OC,51*,1,-1.4,0.5,-4
COC(=O)C1=C(C)NC2=C(C(=O)CC(C)(C)C2)C1c1ccsc1 (configuration not stated),.,.,1.8,.,.
O=C(COC(=O)c1ccc(S(=O)(=O)Nc2ccccc2)cc1)NCCN1C(=O)CSC1=O,81*,0.4,-0.0055,0.2,62*
CC(=O)N1CCC(N(C(=O)Nc2ccc(F)cc2)C2CCCC2)CC1,8,1.1,0.66,0.9,-11
COc1ccc(S(=O)(=O)NCCc2csc(-c3cccnc3)n2)cc1,60*,0.1,1,0.4,93*
Cc1ccc(NC(=S)N/C(=N/S(=O)(=O)c2ccccc2)c2ccccc2)cc1,82*,0.8,-0.71,0.2,20
COc1ccc(OC)c(C(=O)CSc2nc3ccccc3n2CC(=O)NC(C)(C)C)c1,87*,0.7,-0.45,0.1,26
CC(C)(C)c1cc(C(=O)NCc2ccccc2)ccn1,.,.,1.1,.,.
CC(C)(C)NC(=O)CSc1n[nH]c(=O)n1-c1ccccc1,17,0.8,0.078,0.8,20
CCOC(=O)Nc1ccc2c(c1)N(C(=O)CCN1CCN(CCO)CC1)c1ccccc1S2,.,.,0.28,.,.
Cn1c(=O)[nH]c(=O)c2c1nc(N1CCOCC1)n2CC(O)COc1ccccc1 (configuration not stated),75*,0.8,1.5,0.2,18
O=S(=O)(c1ccccc1Cl)N1CCCC1c1nc(-c2cccc(Cl)c2)no1 (configuration not stated),48,0.7,-0.09,0.5,26
COC(=O)Cn1c(CCS(=O)(=O)c2ccc(C)c(C)c2)nc2ccccc21,-16,0.4,-0.31,1.2,61*
COCc1nnc(NS(=O)(=O)c2ccccc2)s1,31,1.1,-0.35,0.7,-12
COc1ccc(C(c2nnnn2CC2CCCO2)N2CCN(c3ccc(F)cc3)CC2)cc1 (configuration not stated),78*,0.5,-0.051,0.2,48
CC(=O)c1cc2c(cc1NC(=O)CCCC(=O)O)OCO2,-16,1.2,-0.12,1.2,-23
C=CCOCC(O)CS(=O)(=O)Cc1ccc(Cl)cc1 (configuration not stated),17,0.3,0.00095,0.8,74*
CCCCCCC(=O)N1CCC(c2nc3c(nnn3Cc3ccccc3Cl)c(=O)[nH]2)CC1,93*,0.8,-2.2,0.1,15
O=C(Cn1cc2c(n1)CCCC2)N1CCCc2ccccc21,35,0.7,1.4,0.6,28
CCCCn1c(SCC(=O)NCc2ccco2)nc2ccccc2c1=O,52*,0.4,-2,0.5,65*
N#CCCN(C1CCCCC1)S(=O)(=O)CCOc1ccccc1,26,0.6,-1.1,0.7,36
CCCCCCNC(=O)c1ccc(Br)o1,.,.,-0.17,.,.
O=C(c1ccc2c(=O)n3c(nc2c1)CCCCC3)N1CCN(C(c2ccccc2)c2ccccc2)CC1,62*,0.5,-4.8*,0.4,53*
Cc1ccc(-c2nc3sc4c(c3c(=O)n2N)CCCC4)cc1,58*,0.8,-0.71,0.4,23
